Inconclusive results are not listed. Activity calls are given as the source filed them. Unless noted, calls come from the whole dose curve; as a rule, active = well fitted curve in the direction sought with a large enough effect; inconclusive = small, poorly fitted or top-dose-only effect, or another doubt; inactive = no such curve, though single readings can be large; an effect the other way counts as inactive or inconclusive.
Tests used:
[1] = qHTS to identify inhibitors of the type 1 interferon - major histocompatibility complex class I in skeletal muscle: primary screen against the NCATS LOPAC collection (AID 1347405);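 note: lytic HiBiT luminescence reporting HLA-B protein level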
In short: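 Immortalized human C25cl48 myoblasts with HiBiT knocked into endogenous HLA-B*08:01 were stimulated with 4.0 ng/ml IFN-beta and given compounds in a 7-point, 1:4.3 titration from 46 uM final; after 24 hrs, lytic HiBiT luminescence was read.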

[2] = qHTS for inhibitors of adenylyl cyclases using a fission yeast platform: a pilot screen against the NCATS LOPAC library (AID 1347410)
In short: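 S. pombe CHP2027 (AC9-GNAS-PDE4D2) carrying PKA-repressed fbp1-GFP, incubated 18 h at 30C in EMM with LOPAC compounds at up to 57 uM. GFP gain-of-signal read by laser scanning cytometry; DMSO negative control.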

[3] = Validation qHTS assay for inhibitors of Activation Induced Cytidine Deaminase (AID): UDG Counterscreen signal (AID 1347427)
In short: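 Counterscreen read of UDG activity (2 U/mL, 4/3x) in the FRET deamination format with AID (1 uM, 4/3x), DJC20/DJC23 substrates (250 nM, 4x), 4 h at room temperature. NaOH stop, fluorescence at 560 ex/665 em.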

[4] = molecular target: Single-stranded DNA cytosine deaminase (Homo sapiens) (UniProt Q9GZX7); assay: Validation qHTS assay for inhibitors of Activation Induced Cytidine Deaminase (AID): AID signal (AID 1347429)
In short: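 AID and UDG were combined and compounds added at final up to 114 uM, then DJC20/DJC23 FRET substrate was added for 4 hr at room temperature. NaOH was then added for 30 min before fluorescence was read at 540/590 nm.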

[5] = Redox Reaction Profiling qHTS: Assay Interference Panel against the NCATS CANVASS Library (AID 1347401)
In short: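 Resazurin (5 uM) conversion to resorufin measured with 200 uM DTT in 50 mM HEPES pH 7.3, 50 mM NaCl. Compounds tested in 11-point qHTS series. Fluorescence (ex 525/em 598 nm) read before and after 15 min dark incubation.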

[6] = qHTS for inhibitors of Rabies Virus screened against the NCATS CANVASS Library (AID 1347402; calls by dose curve; note: series mostly up to about 46 µM)
[7] = qHTS to identify inhibitors of the type 1 interferon - major histocompatibility complex class I in skeletal muscle: primary screen against the NCATS Mechanism Interrogation Plate v5.0 (MIPE) Libary (AID 1347411); note: nearly all actives have a fitted effect of over 65% in size
In short: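 Immortalized human C25cl48 myoblasts with HiBit knocked into endogenous HLA-B*08:01 were stimulated with 4.0 ng/ml IFN-beta and exposed to compounds (11-point 1:3 titration, top 46 uM final) for 24 hrs at 37 C; HiBiT lytic luminescence measured.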

[8] = qHTS to identify inhibitors of the type 1 interferon - major histocompatibility complex class I in skeletal muscle: primary screen against the NCATS Pharmaceutical Collection (AID 1347407);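 note: luminescence of HiBiT knocked into endogenous HLA-B as interferon-induced MHC class I level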
In short: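 Immortalized human myoblasts (C25cl48) with HiBiT knocked into endogenous HLA-B*08:01 were stimulated with 4.0 ng/ml IFN-beta and treated with compounds ([…] top 46 uM) for 24 hrs at 37 C. HiBiT lytic luminescence read.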

[9] = molecular target: Protein phosphatase 1D (Homo sapiens) (UniProt O15297); assay: RapidFire Mass Spectrometry qHTS Assay for Modulators of WT P53-Induced Phosphatase 1 (WIP1) (AID 1347424);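 note: amount of dephosphorylated VEPPL-S-QETFS peptide product formed by WIP1; series mostly up to about 63 µM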
In short: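 WIP1 (10 nM final) was preincubated 1 h at room temperature with compounds in Tris-HCl pH 7.5, 30 mM MgCl2, TCEP, EGTA, BSA; 2 uM VEPPL-pS-QETFS phosphopeptide was added for 5 min, quenched with formic acid, and dephosphorylated product quantified by RapidFire MS.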

[10] = molecular target: Protein phosphatase 1D (Homo sapiens) (UniProt O15297); assay: Rhodamine-PBP qHTS Assay for Modulators of WT P53-Induced Phosphatase 1 (WIP1) (AID 1347425)
In short: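 5 nM WIP1 + 10 uM Rh-PBP, 50 mM Tris pH 7.5, 30 mM MgCl2, 1 mM TCEP, 0.1 mM EGTA, BSA; cpds pinned, 1 hr RT; + 10 uM phosphopeptide; fluorescence 1-min reads x 11 min; delta = f1 - f0.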

Measured: Potency

Single-stranded DNA cytosine deaminase (Homo sapiens), sequence (Q9GZX7 whole entry, looked up): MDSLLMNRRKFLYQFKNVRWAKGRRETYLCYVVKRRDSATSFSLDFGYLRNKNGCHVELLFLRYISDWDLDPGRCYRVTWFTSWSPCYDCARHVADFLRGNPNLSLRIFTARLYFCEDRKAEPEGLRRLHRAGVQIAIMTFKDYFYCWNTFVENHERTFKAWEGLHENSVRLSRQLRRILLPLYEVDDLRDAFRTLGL
Protein phosphatase 1D (Homo sapiens), sequence (O15297 whole entry, looked up): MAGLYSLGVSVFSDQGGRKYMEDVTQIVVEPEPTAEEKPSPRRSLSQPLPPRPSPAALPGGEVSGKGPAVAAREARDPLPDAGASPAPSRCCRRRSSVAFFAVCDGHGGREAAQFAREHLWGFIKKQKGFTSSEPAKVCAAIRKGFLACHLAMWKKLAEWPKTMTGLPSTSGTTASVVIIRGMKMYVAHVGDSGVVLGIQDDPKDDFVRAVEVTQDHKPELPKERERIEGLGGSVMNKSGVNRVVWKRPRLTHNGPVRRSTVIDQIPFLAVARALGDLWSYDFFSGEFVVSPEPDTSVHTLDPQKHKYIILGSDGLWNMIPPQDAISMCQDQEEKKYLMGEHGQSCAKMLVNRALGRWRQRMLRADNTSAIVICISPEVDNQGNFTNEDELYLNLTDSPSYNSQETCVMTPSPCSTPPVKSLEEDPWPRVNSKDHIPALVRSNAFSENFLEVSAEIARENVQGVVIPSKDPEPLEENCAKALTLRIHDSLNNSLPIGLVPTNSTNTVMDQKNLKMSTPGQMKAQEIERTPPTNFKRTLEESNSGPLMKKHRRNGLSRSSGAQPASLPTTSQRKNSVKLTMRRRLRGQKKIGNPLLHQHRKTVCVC

C=CCN1CC[C@]23CCCCC2[C@H]1Cc1ccc(O)cc13 (stereo partly drawn)
inactive: [1] | [2] | [3] | [4]

CC1=NN=C(c2ccc(N)cc2)c2cc3c(cc2C1)OCO3
inactive: [1] | [2] | [3] | [4]

NC1CCc2cc(O)c(O)cc2C1 (stereo not drawn)
inactive: [1] | [2] | [3] | [4]

NC(=O)CN1CC(O)CC1=O (stereo not drawn)
inactive: [1] | [2] | [3] | [4]

C[C@@H]1O[C@H](C[N+](C)(C)C)C[C@H]1O
inactive: [1] | [2] | [3] | [4]

NCCc1c[nH]c2ccccc12
inactive: [5] | [6] | [1] | [2] | [3] | [4]

O=C1CCCN1CC#CCN1CCCC1
inactive: [1] | [2] | [3] | [4]

NC(CCP(=O)(O)O)C(=O)O (stereo not drawn)
inactive: [1] | [2] | [3] | [4]

O=C(N[C@H]1CN2CCC1CC2)c1ccc(Cl)cc1
inactive: [1] | [2] | [7] | [3] | [4]

CC(=O)NCCc1c[nH]c2ccccc12
inactive: [1] | [2] | [3] | [4]

CCCN1CCC[C@H](c2cccc(O)c2)C1
inactive: [1] | [2] | [3] | [4]

CCCN(CCC)C1CCc2ccc(O)cc2C1 (stereo not drawn)
inactive: [1] | [2] | [3] | [4]

CC(=O)[C@H]1CCC2C3CC[C@H]4C[C@H](O)CC[C@]4(C)C3CC[C@@]21C (stereo partly drawn)
inactive: [1] | [2] | [3] | [4]

CC(C)NC(C)Cc1ccc(I)cc1 (stereo not drawn)
inactive: [1] | [2] | [3] | [4]

C#CCOC(=O)C1=CCCN(C)C1
inactive: [1] | [2] | [3] | [4]

Clc1cnc(Oc2ccc(Oc3ncc(Cl)cc3Cl)cc2)c(Cl)c1
inactive: [1] | [2] | [3] | [4]

Oc1ccc2c3c1O[C@H]1c4[nH]c5c(c4C[C@@]4(O)[C@@H](C2)N(CC2CC2)CC[C@]314)C[C@@]1(O)[C@H]2Cc3ccc(O)c4c3[C@@]1(CCN2CC1CC1)[C@H]5O4
inactive: [1] | [2] | [3] | [4]

C[N+](C)(C)CC(=O)O
inactive: [1] | [2]

CCCCc1ccc(C(=O)O)nc1
inactive: [1] | [2] | [3] | [4]

COc1cc(C(O)CN)ccc1O (stereo not drawn)
inactive: [1] | [2] | [3] | [4]

C[C@]12CCC3C(CC[C@H]4C[C@H](O)CC[C@]34C)C1CC[C@@H]2C(=O)CO (stereo partly drawn)
inactive: [1] | [2] | [3] | [4]

CNCCc1ccc(O)c(O)c1
inactive: [1] | [2] | [3] | [4]

c1ccc2sc(C3(N4CCCCC4)CCCCC3)cc2c1
inactive: [1] | [2] | [3] | [4]

C[C@]12N[C@H](Cc3ccccc31)c1ccccc12
inactive: [1] | [2] | [3] | [4]

CC[C@@H](C(N)=O)N1CCCC1=O
inactive: [1] | [2] | [7] | [3] | [4]

C[N+]1(C)C2CCC1CC(OC(=O)C(CO)c1ccccc1)C2 (stereo not drawn)
inactive: [1] | [2] | [3] | [4]

NC(=NCCC[C@H](N)C(=O)O)N[N+](=O)[O-]
inactive: [1] | [2] | [3] | [4]

O=C(O)Cc1cnc[nH]1
inactive: [1] | [2] | [3] | [4]

CN1C2CCC1CC(OC(=O)c1cc(Cl)cc(Cl)c1)C2 (stereo not drawn)
inactive: [1] | [2] | [3] | [4]

CC(Cc1ccc(O)cc1)NCC(O)c1cc(O)cc(O)c1 (stereo not drawn)
inactive: [1] | [8] | [2] | [9] | [10]

COC(=O)[C@@H](N)CCCN=C(N)N[N+](=O)[O-]
inactive: [1] | [2] | [7] | [3] | [4]

CCCN(CCC)[C@@H]1CCc2ccc(O)cc2C1
inactive: [1] | [2] | [3] | [4]

NCCc1c[nH]c2ccc(O)cc12
inactive: [5] | [6] | [1] | [2] | [3] | [4]
